The results in this text go back to PubChem BioAssay AID1259313 (Sanford-Burnham Center for Chemical Genomics, 2017).

In all, about 340,000 compounds went through this assay and about 8,500 (2.5%) were called active. Shown is part of a subset that was picked to be rich in actives. Values without a mark were called inactive.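 The calls were made as follows: active = melting temperature shift of at least 10% of the positive control shift, at one fixed dose; inactive = the rest.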

In this assay the test system is Glutamate receptor ionotropic, NMDA 3A (GRIN3A) ligand-binding domain. The experiment in a line: NR3A LBD thermal stabilization by compounds – biophysical, differential scanning fluorimetry, uHTS, primary screen (AID 1259313). The conditions noted are these: at 25 µM, stronger effect = higher value, 0% = protein alone, 100% = glycine-bound protein.
Turning to `FC(F)(F)c1ccc(-c2cccc3c2C2CC3CCN2Cc2ccccc2)cc1` (stereo not given), the Tm shift relative to glycine control is 0.87%.

For `Cc1ccc(O/C=C2\OC(=O)c3ccccc32)cc1`, the Tm shift relative to glycine control is 49.4% (active).

As to `CCNc1nc(NC(C)C)nc(N2CC(=O)N(CC(=O)OCC)C2=N)n1`, the Tm shift relative to glycine control was -4.17%.

As to `CCN(CC)c1ccc(NC(=O)c2ccc(Cl)nc2)cc1`, the Tm shift relative to glycine control was -1.3%.

Regarding `COc1ccccc1/C=N/N1CCN(Cc2ccccc2Cl)CC1`, the Tm shift relative to glycine control was 3.27%.

With `O=C(/C=C/c1ccccc1Cl)Nc1ccc(S(=O)(=O)Nc2ncccn2)cc1`, the Tm shift relative to glycine control was 3.4%.

With `COC(=O)c1nc(NC(=O)c2ccccc2)n[nH]1`, the Tm shift relative to glycine control was -2.48%.

For `Cc1ccc(S(=O)(=O)N2[C@@H](c3ccc(Br)cc3)C(C(=O)O)=C[C@H]2CC2CCCC2)cc1`, the Tm shift relative to glycine control is -1.23%.

For the compound `COc1cc(OC)c(C(=O)Nc2ccccc2-c2ccccc2)cc1OC`, the Tm shift relative to glycine control is 11.5% (active).

Take `Cc1c(Cl)cccc1NC(=O)CC1SC(=NCC2CCCO2)NC1=O` (stereo not given): the Tm shift relative to glycine control is -1.26%.

On to `O=C(Nc1ccc(NC(=O)c2cccs2)cc1)c1ccc2ccccc2c1`, for which the Tm shift relative to glycine control is 25.1% (active).

As to `Cc1cc(NC(=O)c2ccc(F)cc2)ccc1NC(=O)c1ccco1`, the Tm shift relative to glycine control was -2.39%.

As for `O=C(N/N=C/c1cccc(O)c1)c1cc2c(ccc3ccccc32)o1`, the Tm shift relative to glycine control was 25.4% (active).

On to `CC12CCC(C(=O)N3CCN(c4ncccn4)CC3)(c3nc4ccccc4nc31)C2(C)C` (stereo not given), for which the Tm shift relative to glycine control was -1.28%.

Regarding `CCOc1ccc(/C(O)=C2\C(=O)C(=O)N(c3ccc(OC)cc3)C2c2ccccc2[N+](=O)[O-])cc1` (stereo not given), the Tm shift relative to glycine control is -0.41%.

For `CCn1c(Cc2cccs2)nnc1SCC(=O)c1ccc(C)cc1`, the Tm shift relative to glycine control was 11.2% (active).

For the compound `O=C1c2ccccc2C(=O)C1C(=O)C1CC1`, the Tm shift relative to glycine control is 1.97%.

As to `CCC(CC)C(=O)Nc1cccc(C(=O)N2CCCC2)c1`, the Tm shift relative to glycine control is -2.45%.

With `O=C(Nc1ccc(Cl)cn1)c1ccc2c(c1)OCCO2`, the Tm shift relative to glycine control is -0.17%.

For the compound `CCOc1ccc(C(=O)Nc2c3c(nn2-c2ccccc2)CS(=O)(=O)C3)cc1`, the Tm shift relative to glycine control is -0.47%.

As to `COC(=O)Nc1sc2nc(C)cc(C)c2c1-n1cccc1`, the Tm shift relative to glycine control was -4.15%.

Take `CCN(CC(=O)Nc1ccc(S(=O)(=O)N2CCCC2)cc1)CC(=O)Nc1cccc(OC)c1`: the Tm shift relative to glycine control was 0.48%.

As to `CC1CCN(C2=NC(=O)/C(=C/c3ccc(O)cc3)S2)CC1`, the Tm shift relative to glycine control was -0.54%.

As to `COc1ccc(NS(=O)(=O)c2cc(NC(=O)CC(=O)c3ccc([N+](=O)[O-])cc3)ccc2C)cc1`, the Tm shift relative to glycine control is 24% (active).

As to `O=C(Nc1ccccc1F)c1cc(S(=O)(=O)N2CCCCC2)cs1`, the Tm shift relative to glycine control is -1.16%.

With `O=C(NCc1cccnc1)C(=O)Nc1nc(-c2ccccc2)cs1`, the Tm shift relative to glycine control was -0.2%.

As to `Cc1cccc(N2CCN(C(=O)CN(C)S(=O)(=O)c3ccc4c(c3)CCC(=O)N4)CC2)c1C`, the Tm shift relative to glycine control is 0.4%.

In the case of `COc1cc(/C(=C/c2ccccc2)c2ccccc2)c2c(c1)oc1ccccc12`, the Tm shift relative to glycine control is 3.2%.

For the compound `COc1ccc(CNC(=O)COc2ccccc2C(=O)c2cnn(-c3ccccc3)c2)cc1OC`, the Tm shift relative to glycine control is 0.33%.

Consider `C/C(N)=C(/C#N)C(=O)COC(=O)c1cc(-c2ccc(C)cc2)nc2ccccc12`, for which the Tm shift relative to glycine control was -1.48%.

For `Cc1cccc(N(C(=O)c2csnn2)C(C(=O)NCc2ccccc2)c2ccncc2)c1` (stereo not given), the Tm shift relative to glycine control is -0.09%.

As to `O=c1c2ccccc2ncn1/N=C/c1ccccc1`, the Tm shift relative to glycine control was -2.01%.

On to `CC(C)(C)n1ncc2c(=O)n(Cc3c(Cl)cccc3Br)cnc21`, for which the Tm shift relative to glycine control is -3.98%.

`Cc1ccc(S(=O)(=O)N(c2cccc(C)c2)C2CCS(=O)(=O)C2)cc1` (stereo not given): the Tm shift relative to glycine control is -3.26%.

As to `COc1ccc2nc(Nc3nc4cc5c(cc4s3)OCCO5)sc2c1`, the Tm shift relative to glycine control is 12.4% (active).

As to `COc1ccc(-n2c(SCC(=O)NCc3ccco3)nnc2-c2c[nH]c3ccccc23)cc1`, the Tm shift relative to glycine control was -3.71%.

As for `CC(C)CCN1CCN=C1N(C)C`, the Tm shift relative to glycine control is -0.97%.

Consider `Cc1ccccc1-n1nnc2c(=O)oc3ccccc3c21`, for which the Tm shift relative to glycine control is 1.45%.

Take `COc1ccc(Br)c2c1C(=O)CC2`: the Tm shift relative to glycine control was 2.15%.

Take `COc1ccc(/C=C/c2nnc(NC(=O)C(C)C)s2)cc1`: the Tm shift relative to glycine control is 6.05%.

For `COc1ccc(-n2cnnc2SCC(=O)Nc2cccc([N+](=O)[O-])c2)cc1`, the Tm shift relative to glycine control was -0.86%.

As to `Cc1ccc(NC(=O)CC2S/C(=N/N=C3\CCCc4ccccc43)NC2=O)cc1` (stereo not given), the Tm shift relative to glycine control was 25.5% (active).

Take `CC(C)c1cc(N=O)cc(C(C)C)c1O`: the Tm shift relative to glycine control was 14% (active).

With `O=C(N[C@@H](Cc1c[nH]c2ccccc12)C(=O)O)OCC1c2ccccc2-c2ccccc21`, the Tm shift relative to glycine control was 19.5% (active).

Take `O=C(NN1CCOCC1)c1cccc(F)c1`: the Tm shift relative to glycine control is -0.08%.

Consider `CCOC(=O)C1CCN(CC(=O)Nc2ccc(OC)c(S(=O)(=O)N3CCCCC3)c2)CC1`, for which the Tm shift relative to glycine control was 0.25%.

For `Cc1ccc(C(C(=O)NC2CCCCC2)N(C(=O)c2csnn2)C2CC2)o1` (stereo not given), the Tm shift relative to glycine control is -0.78%.

With `NS(=O)(=O)c1ccc(NC(=O)/C=C/c2ccccc2Cl)cc1`, the Tm shift relative to glycine control is 22.5% (active).

Consider `S=C(NCc1ccc(Cl)cc1)NC12CC3CC(CC(C3)C1)C2`, for which the Tm shift relative to glycine control is 15.2% (active).

On to `C=CCn1c(SCc2ccc(Cl)c(Cl)c2)nnc1C(CO)NC(=O)c1ccc(OC)cc1` (stereo not given), for which the Tm shift relative to glycine control was -6.08%.

Turning to `Nc1nc(SCc2ccc([N+](=O)[O-])cc2)c2ncn(C3OC(CO)C(O)C3O)c2n1` (stereo not given), the Tm shift relative to glycine control is 1.21%.

With `O=C(CCc1ccc(S(=O)(=O)N2CCOCC2)cc1)OCC(=O)c1ccc(Br)cc1`, the Tm shift relative to glycine control was -0.17%.

As to `Cc1cccc(CSc2ccc(-c3cccs3)nn2)c1`, the Tm shift relative to glycine control is -7.55%.

As to `O=C(O)C1CCN1C1CCCCC1` (stereo not given), the Tm shift relative to glycine control was -1.21%.

Turning to `COc1ccc(N2CCN(CCCNC(=O)C3CCN(S(=O)(=O)N4CCOCC4)CC3)CC2)cc1`, the Tm shift relative to glycine control is 1.84%.

Regarding `CSc1cc(C)[nH]c(=O)n1`, the Tm shift relative to glycine control is 1.65%.

Regarding `O=C(O)c1cscn1`, the Tm shift relative to glycine control is -2.23%.

For `Cc1nc(SCC(=O)N2CCc3ccccc3C2)c2c(C)c(C)sc2n1`, the Tm shift relative to glycine control is -0.44%.

Take `CCCOc1ccc(Cl)cc1Nc1nc(NCCO)nc(N2CCCC2)n1`: the Tm shift relative to glycine control is 1.78%.

For `CCC(=O)c1cn(CCOc2ccccc2OC)c2ccccc12`, the Tm shift relative to glycine control is 2.85%.

Take `CN(C)Cc1c(C(=O)N/N=C/c2ccccc2OCc2ccc(F)cc2)nnn1-c1nonc1N`: the Tm shift relative to glycine control is 2.67%.

With `CO[C@@H]1[C@@H](OC(N)=O)[C@@H](O)C(Oc2ccc3c(O)c(NC(=O)c4ccc(O)c(CC=C(C)C)c4)c(=O)oc3c2C)OC1(C)C` (stereo not given in full), the Tm shift relative to glycine control was -12.2%.

With `Cc1csc(=O)n1CCC(=O)OCC(=O)NNC(=O)c1ccc(Br)cc1`, the Tm shift relative to glycine control is -0.85%.

With `O=C(COC(=O)c1ccccc1Cl)NC1CCCCCCC1`, the Tm shift relative to glycine control is 1.11%.

For `CCc1ccc(Nc2n[n+](-c3ccccc3)c(-c3cccc(Cl)c3Cl)s2)cc1`, the Tm shift relative to glycine control is 16% (active).

For `C/C=C/C(=O)OCc1csc(CC(=O)Nc2ccccc2C)n1`, the Tm shift relative to glycine control was -1.3%.

Take `CC1(C)Cc2c(sc(NC(=O)C(=O)N3CCOCC3)c2C#N)CO1`: the Tm shift relative to glycine control is 2.25%.

With `Cn1cccc1C(=O)N1CCc2ccccc2C1`, the Tm shift relative to glycine control is 38.1% (active).

For `COc1ccc(CCNC(=O)COC(=O)Cc2cc(OC)c(OC)c(OC)c2)cc1`, the Tm shift relative to glycine control is -0.75%.

For the compound `O=c1c2ccccc2nc2n1C(CSCc1ccccc1)CS2` (stereo not given), the Tm shift relative to glycine control is -1.4%.

With `CCOC(=O)c1c(C)oc2cc(Sc3ccccc3)c(O)c(O)c12`, the Tm shift relative to glycine control is 1.87%.

With `CCCCCCC(=O)Nc1nc(C)c(-c2csc(Nc3cccc(OC)c3)n2)s1`, the Tm shift relative to glycine control was 4.39%.

As to `Cc1ccc(CC(=O)Nc2ccc(OC(F)F)c(Cl)c2)cc1C`, the Tm shift relative to glycine control is 3.08%.

For `FC(F)(F)c1cccc(-c2cc3ccccc3nc2N2CCCC2)c1`, the Tm shift relative to glycine control was -0.24%.

Take `COc1ccc(/C(C)=N/NC(=O)c2ccc3nc[nH]c3c2)cc1`: the Tm shift relative to glycine control was -1.41%.

With `CCOC(=O)CN1C(=O)C(=O)c2cc(C)ccc21`, the Tm shift relative to glycine control was 0.43%.

With `O=C(Cc1ccc(Cl)c(Cl)c1)Nc1ccc(SC(F)F)cc1`, the Tm shift relative to glycine control is 25.9% (active).

For the compound `CNC(=O)c1sc(NCc2ccccc2OC)nc1C`, the Tm shift relative to glycine control was 0.18%.

On to `CCCn1c(=N)n(CC(=O)c2ccc(Cl)c(Cl)c2)c2ccccc21`, for which the Tm shift relative to glycine control was -6.05%.

In the case of `COc1ccc(CN2CCN(Cc3ccc(OC)c(OC)c3OC)CC2)cc1`, the Tm shift relative to glycine control is -0.74%.

For the compound `CCOc1cc(/C=C/C(=O)OCC(=O)NCCN2C(=O)CSC2=O)ccc1OCC(C)C`, the Tm shift relative to glycine control is 0.08%.

Regarding `O=C(Nc1ccc2c(c1)OCO2)c1sc2cc(Cl)ccc2c1Cl`, the Tm shift relative to glycine control was 2.38%.

For the compound `Cc1ccc(NC(=O)CSCC(=O)N2CCOCC2)cc1`, the Tm shift relative to glycine control was 1.21%.

`Cc1cccc(/C=N/NC(=O)CNc2cccc3ccccc23)n1`: the Tm shift relative to glycine control was 4.98%.

Turning to `COc1ccc(S(=O)(=O)N2CCOCC2)cc1NC(=O)CSc1nnc(NC2CC2)s1`, the Tm shift relative to glycine control was 1.84%.

As for `O=C(NCCc1ccc(Cl)cc1Cl)c1cc([N+](=O)[O-])c[nH]c1=O`, the Tm shift relative to glycine control is -10.1%.

For the compound `S=C(Nc1ccc(Br)cc1)NC1CCN(Cc2ccccc2)CC1`, the Tm shift relative to glycine control was -2.33%.

In the case of `O=C(NNC(=S)NC(=O)c1cn(-c2ccccc2)nc1-c1ccccc1)c1ccncc1`, the Tm shift relative to glycine control was -4.35%.

Consider `O=C(Nc1ccc2c(c1)CCC2)c1cccc(S(=O)(=O)Nc2ccccc2Cl)c1`, for which the Tm shift relative to glycine control was 14.9% (active).

Regarding `CN(NC(=O)c1ccccc1)c1nc2ccccc2nc1C(F)(F)F`, the Tm shift relative to glycine control was 11.4% (active).
